According to the supplement of paper PMC6555819:

System: PPARa:RXRa (NR concentration 270 nM, RXRa partner concentration 90 nM)
Test: PBM binding z-score (relative to random genomic background probes); higher = stronger binding; sequences stand for … in GC…GCGATTGACAGCGTAGAATGAAGG
Outline: (§1)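 Binding z-scores take random background probes as their reference. They come from custom Agilent 4×180K protein-binding microarrays incubated 1 h with ligand-free nuclear receptor dimers, with antibodies against each partner (one per run) detecting binding. Scanned fluorescence was regression-normalized.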

Sequence	PBM binding z-score
GGAACGAGGGCAAAGCTGATAGCATCTGTCGACG	1.68
CCTAGCAGGACAATCTGGGTCACTCAAGGCTTGA	3.31
CGAACGAGGGCATGAGTCGATAGCAAATGCCGAT	1.48
TAGCCTAGGTCATGCGGGCCAGTAAAGTGTCGGC	3.69
CGTTACGGGTCACTGACAGGTTATAGCATTTGGA	5.54
AGAATCAGGTTACCAAAGATCAGGGAAACGCTTG	1.69
CCTACTGGGCCAAAAAGGTCATCGATGCCGATAA	4.93
ATATGTACGTTAAGGGTCATTCAGGTTGGTTCGC	4.74
TCTCGGAGGATACGAAGGTCAGAGCTTTCCAGAG	1.55
TCATATAGGTAAAGGTGAAAGTGGAACGATATGA	3.54
CCTGCTAGGTCAATGGCCAGCTAAAGCAGCTCGC	2.73
TCGGACAGGTGAAGGTAACTCAGGTACGCAGTCG	0.988
TCATATAGGTAAAACGTGAAAGTCGGTGTGGTAA	2.09
GCAGACAGGTGAAACGCAGGTAACTCACGGTGGC	0.612
CGTCCAAGGTCAGAGAGGTCAGGGAATGCCGAGT	5
GCTCGGAGGACAAGCTCAGAGCTTTGTCCGTAGA	-0.425
TGTAGTTGGTCACGGAGGTCACACACGACGGGTA	3.87
CAAACTAGGTCAAGAGGTCACAGTCCGCTTCCCG	6.61
CAAACTAGGTCAAGAGGTCGAAGTCCGCTTCCCG	5.23
GCCTACGGGTCAAAGGTTATAGCATGAATAGAAT	6.6

Sequence	PBM binding z-score
TAGCCTAGGTCATGGGCCAGCATACCACGCGAAC	3.9
CGAACTGGGTCATCCAGGACAGTGAATACATTGA	4.92
CCAGACAGGTGAAAGATAACTCAGTCTGGTACGC	0.902
CCTACTGGGCCATCAGGTCATTGTTATCAACGTT	2.76
CGAACTAGGACAAGGACAGTGAATCTCCGCACGC	0.455
CAGCCTAGGTCACGGCCAGTATAGGAGGAACGTT	4.72
TCATATAGGTAAATGCTAGGTGAAAGCCCGATCT	1.4
GCTCGGACGACAAGGTCAGAGCTTTGTCCGTAGA	2
CAAGCTAGGTCACGAAAGGTCAAAGTCGAATGAC	6.5
TAGGCTAGGTCATGGGCCAGTATACCACGCGAAC	4.03
GCAGACAGGTGAAACGCAGGTAAATCAGGGTGGC	0.983
CCTTACGGGTCAAGGTTATTGCACGGGTGGTACG	4.77
ACTGACAGGTGATGAAGGTAACTCAGGCTATCAT	-0.0489
CAAACTAGGTCATCGGAAGGTCAAAGTCCGCATG	6.01
CAAACTAGGTAACGAAAGGTCAAAGTCGAATGAC	5.8
TCTCGGAGGACCCGAAGGTCAGAGCTTTCCAGAG	1.69
AACACAGGGTCATCGTAGGCCAGAGTACGCACAG	5.84
AGAATGAGGTTATTAAGATCCGGGAATTGCGGTC	2.49
TCATATAGGTAAATGCTAGATGAAAGTCCGATCT	1.06
CCTGCTAGGTCATGGTAAGCTAATCTACAGTATG	3.64

System: PPARg:RXRa (NR concentration 180 nM, RXRa partner concentration 90 nM)
Test: as above
Outline: as §1

Sequence	PBM binding z-score
GGAACGAGGGCAAAGCTGATAGCATCTGTCGACG	1.5
CCTAGCAGGACAATCTGGGTCACTCAAGGCTTGA	2.44
CGAACGAGGGCATGAGTCGATAGCAAATGCCGAT	1.74
TAGCCTAGGTCATGCGGGCCAGTAAAGTGTCGGC	2.07
CGTTACGGGTCACTGACAGGTTATAGCATTTGGA	4.6
AGAATCAGGTTACCAAAGATCAGGGAAACGCTTG	1.24
CCTACTGGGCCAAAAAGGTCATCGATGCCGATAA	4.32
ATATGTACGTTAAGGGTCATTCAGGTTGGTTCGC	4.87
TCTCGGAGGATACGAAGGTCAGAGCTTTCCAGAG	0.177
TCATATAGGTAAAGGTGAAAGTGGAACGATATGA	4.42
CCTGCTAGGTCAATGGCCAGCTAAAGCAGCTCGC	1.84
TCGGACAGGTGAAGGTAACTCAGGTACGCAGTCG	0.599
TCATATAGGTAAAACGTGAAAGTCGGTGTGGTAA	2.92
GCAGACAGGTGAAACGCAGGTAACTCACGGTGGC	0.796
CGTCCAAGGTCAGAGAGGTCAGGGAATGCCGAGT	4.38
GCTCGGAGGACAAGCTCAGAGCTTTGTCCGTAGA	-1.69
TGTAGTTGGTCACGGAGGTCACACACGACGGGTA	3.72
CAAACTAGGTCAAGAGGTCACAGTCCGCTTCCCG	10.2
CAAACTAGGTCAAGAGGTCGAAGTCCGCTTCCCG	8.83
GCCTACGGGTCAAAGGTTATAGCATGAATAGAAT	10.4

Sequence	PBM binding z-score
TAGCCTAGGTCATGGGCCAGCATACCACGCGAAC	3.38
CGAACTGGGTCATCCAGGACAGTGAATACATTGA	7.51
CCAGACAGGTGAAAGATAACTCAGTCTGGTACGC	1.27
CCTACTGGGCCATCAGGTCATTGTTATCAACGTT	2.54
CGAACTAGGACAAGGACAGTGAATCTCCGCACGC	1.22
CAGCCTAGGTCACGGCCAGTATAGGAGGAACGTT	4.54
TCATATAGGTAAATGCTAGGTGAAAGCCCGATCT	0.799
GCTCGGACGACAAGGTCAGAGCTTTGTCCGTAGA	0.028
CAAGCTAGGTCACGAAAGGTCAAAGTCGAATGAC	7.39
TAGGCTAGGTCATGGGCCAGTATACCACGCGAAC	4.36
GCAGACAGGTGAAACGCAGGTAAATCAGGGTGGC	0.513
CCTTACGGGTCAAGGTTATTGCACGGGTGGTACG	4.52
ACTGACAGGTGATGAAGGTAACTCAGGCTATCAT	0.472
CAAACTAGGTCATCGGAAGGTCAAAGTCCGCATG	8.72
CAAACTAGGTAACGAAAGGTCAAAGTCGAATGAC	6.82
TCTCGGAGGACCCGAAGGTCAGAGCTTTCCAGAG	0.0649
AACACAGGGTCATCGTAGGCCAGAGTACGCACAG	5.85
AGAATGAGGTTATTAAGATCCGGGAATTGCGGTC	1.06
TCATATAGGTAAATGCTAGATGAAAGTCCGATCT	1.06
CCTGCTAGGTCATGGTAAGCTAATCTACAGTATG	2.48
